Holding throughout (test): NCI-60 one-dose screen, 48 h (100 = growth as untreated, 0 = no growth, -100 = all killed)
Conditions in all cases: 10 µM unless noted

Assay [1] concerns RPMI-8226 leukemia.
The test system of assay [2] is OVCAR-8 ovarian.
Assay [3] relates to OVCAR-5 ovarian.
The test system of assay [4] is OVCAR-4 ovarian.
For assay [5], the system named is SK-OV-3 ovarian.
Assay [6] deals with IGROV1 ovarian.
The test system of assay [7] is OVCAR-3 ovarian.
Assay [8] relates to HS 578T breast.
The test system of assay [9] is NCI/ADR-RES ovarian.
Assay [10] has as its system T-47D breast.

SMILES strings stand for the structures. About 83,000 compounds went through this panel and 20% of them were active in at least one assay; those are over-represented in the sample as a whole.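 Interpretation: 100, growth as untreated; towards 0, rising growth inhibition; 0, no net growth; 0 to -100, cell death. Compounds scoring below 10 were considered active.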 Values without a mark were called inactive. Activity calls are given as the source filed them.

For `COc1ccc(Cl)c([N+](=O)[O-])c1`, the growth in [1] was 106%; in [2] it was 106%; in [3], 102%; in assay [4], 101%; in [5], 98%; in assay [6], 108%. Further, the growth is 112% in [7], 105% in [8], 102% in [9] and 84% in assay [10].

For the compound `COc1cc(-c2cn(-c3ccc(Cl)c(Cl)c3)c(=O)[nH]2)cc(OC)c1OC`, the growth in [1] was 99.3%; in [2] it was 95.1%; in assay [3] it was 87.6%; in assay [4], 98.9%; in assay [5] it was 88.3%; in assay [6], 136%. Moreover, the growth in [7] was 99.5%; in [8], 95.3%; in [9], 95.5%; in assay [10], 90.1%.

In the case of `C#C[C@@]1(O)[C@@H](CO)O[C@@H](n2cnc3c(-c4ccccc4)ncnc32)[C@@H]1O`, the growth was 106% in [1]; 107% in assay [2]; 101% in assay [3]; 98.5% in assay [4]; 105% in assay [5]; 106% in assay [6]. Moreover, the growth was 107% in [7], 113% in assay [8], 102% in assay [9] and 84% in assay [10].

With `O=C(/C(=C/c1ccc([N+](=O)[O-])cc1)SCc1ccc(Cl)cc1)c1ccc(F)cc1`, the growth is -25.6% (active) in [1]; 57.8% in assay [2]; 95.4% in assay [3]; 60.9% in assay [4]; 63.9% in [5]; 58.4% in assay [6]. The growth in [7] is 54%; in assay [8] it was 27.9%; in assay [9], 51%; in [10], 36.4%.

As for `CCCCc1n(Cc2ccc3ccccc3c2)c2ccccc2[n+]1Cc1ccc2ccccc2c1`, the growth in assay [1] was -37.9% (active); in assay [2], -76.7% (active); in [3], -94.1% (active); in assay [4], -90.7% (active); in [5], -65.5% (active); in [6], -80.1% (active). The growth in assay [7] is -87.8% (active); in assay [8], -61.5% (active); in assay [9], 63.2%; in assay [10], -62.1% (active).

For the compound `O=C(CCc1nnc2sc(OCc3ccccc3)nn12)c1nc2ccc([N+](=O)[O-])cc2[nH]1`, the growth is 106% in [1]; 94.7% in [2]; 103% in assay [3]; 102% in [4]; 77.3% in [5]; 93.8% in assay [6]. The growth in assay [7] was 96.4%; in assay [8], 88.2%; in [9], 99%; in [10], 97.7%.

Take `COc1ccc2nc(-c3ccc(OC)c(OC)c3)cc(-c3nnc(SCC(=O)Nc4ccc(/C(C)=N\O)cc4)n3-c3ccccc3)c2c1`: the growth is 47.7% in assay [1]; 72.4% in assay [2]; 102% in assay [3]; 95.5% in assay [4]; 101% in assay [5]; 28.1% in assay [6]. The growth in [7] is 87.8%; in [8] it was 72.2%; in assay [9] it was 77.2%; in [10] it was 45.8%.

As for `C[C@@H]1C(=O)[C@@H]2C[C@@H](O)[C@@H](O)C[C@]2(C)[C@H]2CC[C@@]3(C)C(=C12)CC[C@@H]3[C@@](C)(O)[C@H](O)CCC(C)(C)O`, the growth in assay [1] is 105%; in assay [2], 94.7%; in assay [3] it was 112%; in assay [4], 114%; in assay [5] it was 103%; in [6], 113%. In addition, the growth is 102% in assay [7], 99.3% in assay [8], 110% in [9] and 95.5% in assay [10].

`Cc1nc2sc(C(=O)Nc3cccc(Cl)c3C)c(N)c2cc1C(C)O` (stereo not given): the growth was 17.8% in assay [1]; 21.9% in assay [2]; 55.8% in assay [3]; 54.2% in [4]; 22.8% in assay [5]; 31.6% in assay [6]. Moreover, the growth in assay [7] was -5.67% (active); in assay [8] it was 31.8%; in assay [9] it was 7.9% (active); in [10] it was 44.4%.

In the case of `C=C1C(=O)O[C@H]2[C@H]1CC/C(C=Nc1c(N)cc(F)cc1Br)=C\CC[C@@]1(C)O[C@@H]21`, the growth in assay [1] is 12.8%; in assay [2] it was 78.4%; in assay [3] it was 103%; in assay [4], 105%; in [5] it was 87.3%; in assay [6] it was 60.4%. Moreover, the growth in assay [7] was 50.9%; in [8], 90.2%; in [9], 109%; in assay [10], 50%.

Consider `Nc1c(C(=O)Nc2cccc3ccccc23)sc2nc3c(cc12)CCCCC3`, for which the growth in assay [1] was 24.9%; in assay [2] it was 21.4%; in [3], 44.1%; in assay [4] it was 56.6%; in assay [5], 29.1%; in [6], 44.3%. The growth in assay [7] is -25.2% (active); in assay [8], 30%; in [9], 20.3%; in assay [10] it was 46.7%.

With `Cc1nn(-c2ccc(-c3ccc(OC(F)(F)F)cc3)cc2)c2nc(-c3ccccc3)nc(N)c12`, the growth is 118% in assay [1]; 93% in assay [2]; 98.3% in assay [3]; 102% in [4]; 108% in assay [5]; 99.3% in [6]. Further, the growth in [7] was 107%; in [8], 115%; in [9], 90.8%; in [10], 78.5%.
